High-throughput results from PubChem BioAssay.
An excerpt weighted towards active compounds, which were near 1.6% of everything screened.
IMPase Li inh: membrane-permeable IMPase blocker, potentiated with lithium. Potency, µM (series often up to 59.4 µM), most hits filed as inhibitors. actives 0.35% (n = 210,000). CHO-M1 cells, IP1 TR-FRET (IP-One), carbachol + lithium;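 note: IP1 builds up when IMPase is blocked and the TR-FRET signal falls; nearly all actives have a fitted effect of over 50% in size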
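Test compounds were applied to CHO-M1 cells previously cultured for 16–30 h at 2000 per well. A small lithium amount accompanied them; after 30 min at 37C, IP1 was quantified by TR-FRET.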
NPSR antag: antagonists of human neuropeptide S receptor cAMP signaling; CHO-NPSR cells, cAMP TR-FRET, antagonist mode; Q6W5P4; Potency, µM (titrated, usually from 38.3 µM), usual class: inhibitors; actives 1% (n = 220,000); note: nearly all actives have a fitted effect of over 50% in size
Target sequence (Q6W5P4 whole entry, looked up): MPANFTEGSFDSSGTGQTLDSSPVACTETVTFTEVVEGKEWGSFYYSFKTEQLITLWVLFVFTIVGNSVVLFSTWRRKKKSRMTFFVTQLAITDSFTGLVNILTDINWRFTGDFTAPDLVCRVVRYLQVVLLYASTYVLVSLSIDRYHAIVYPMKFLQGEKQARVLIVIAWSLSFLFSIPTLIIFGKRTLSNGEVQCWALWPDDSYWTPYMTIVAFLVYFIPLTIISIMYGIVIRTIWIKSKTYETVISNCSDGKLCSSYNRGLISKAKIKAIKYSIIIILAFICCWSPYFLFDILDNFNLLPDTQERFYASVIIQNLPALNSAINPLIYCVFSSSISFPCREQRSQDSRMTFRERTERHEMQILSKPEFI
HttQ103 aggreg: mutant huntingtin aggregation inhibition; AID 1688; PC12 HttQ103-GFP aggregates, Acumen cytometry, 40 h; Potency, µM (highest dose often 46.1 µM), most hits filed as inhibitors; actives 1.1% (n = 220,000); note: nearly all actives have a fitted effect of over 60% in size
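Compounds (qHTS titration) were added to PC12 cells expressing an ecdysone-driven HTT exon 1 Q103–GFP fusion after induction with 100 nM tebufenozide. Aggregate formation was measured as GFP objects in cell lysates.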
IMPase inh: membrane-permeable compound that blocks inositol monophosphatase; inhibition (IP1 accumulation), % at 46.1 µM; CHO-M1 cells, IP1 accumulation, HTRF TR-FRET ratio; P97697; 120,000 tested, under 10 active; active = well fitted curve in the direction sought with a large enough effect in the signal ratio, not every such curve was filed as active; inconclusive = small, poorly fitted or top-dose-only effect, or a change in a side signal; inactive = no such curve, though single readings can be large or run the other way; the % refers to the signal ratio;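 note: cells stimulated with carbachol in lithium chloride buffer; higher means more IMPase inhibition seen as more IP1 and lower FRET ratio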
Target sequence (P97697 whole entry, looked up): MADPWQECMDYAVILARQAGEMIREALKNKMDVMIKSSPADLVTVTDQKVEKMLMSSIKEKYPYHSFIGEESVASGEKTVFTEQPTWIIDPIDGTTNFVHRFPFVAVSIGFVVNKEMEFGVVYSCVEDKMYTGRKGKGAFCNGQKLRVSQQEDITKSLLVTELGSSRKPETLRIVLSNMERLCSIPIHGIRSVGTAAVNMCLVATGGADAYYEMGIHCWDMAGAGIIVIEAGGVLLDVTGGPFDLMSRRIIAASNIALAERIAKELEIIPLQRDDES
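Elevated IP1 in lysates lowers TR-FRET signal (665/620 ratio and 620 channel reported). Cells were CHO-M1, given carbachol (50 uM as added) plus 50mM LiCl, pH 7.4, 30 min, 37C; compounds titrated up to 46 uM; AC50 by Hill equation.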
LMNA splice mod: changes lamin A minigene splicing in HeLa cells; HeLa LMNA splicing GFP/RFP minigene ratio, 48 h; actives 0.01% (n = 200,000); Potency, µM (series often up to 46.1 µM), most hits filed as inhibitors; AID 1487; active = well fitted inhibition curve with a large enough effect in the signal ratio, with a control signal flat, not every such curve was filed as active; inconclusive = small, poorly fitted or top-dose-only effect, or effect the other way, or a change in a side signal; the % refers to the signal ratio
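Read-out is the ratio of GFP to DsRed2 object intensity, acquired by 488 nm laser-scanning cytometry on HeLa lamin A-EGFP minigene reporter cells. Compound incubation 48 hrs at 37 °C in Opti-MEM with 2% FBS; DMSO 0.5% final.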
HTT cytoprotect: Huntington cell model cytoprotection by ATP luminescence | actives 0.14% (n = 230,000) | Potency, µM (top dose mostly 56.4 µM), most hits filed as activators | PC12 HTT-Q103 induced, cytoprotection, ATP luminescence, 40 h | AID 1471; note: nearly all actives have a fitted effect of over 45% in size
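Compounds added alongside 100 nM tebufenozide, which induces toxic Q103 huntingtin exon 1-GFP in stable PC12 cells; surviving cells quantified by luminescent ATP measurement. Medium: phenol red-free DMEM, 5% equine and 5% calf serum.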
A number is an active result; i = inactive; ? = inconclusive; nt = no result given; ! = repeats disagree; [ ] = dose if it differs, or a comment. Unless noted, calls come from the whole dose curve; as a rule, active = well fitted curve in the direction sought with a large enough effect; inconclusive = small, poorly fitted or top-dose-only effect, or another doubt; inactive = no such curve, though single readings can be large; an effect the other way counts as inactive or inconclusive.

SMILES	IMPase Li inh	NPSR antag	HttQ103 aggreg	IMPase inh	LMNA splice mod	HTT cytoprotect
CC(C)CCn1cnc2c1c(=O)n(C)c(=O)n2C	i	i	i	i	i	i[0.074 µM]
O=C1c2ccsc2SCCN1Cc1ccc(Cl)cc1Cl	i	i	i	i	?	i
c1ccc(C2=Nn3c(nnc3-c3ccncc3)SC2)cc1	i	?	10µM	i	?	25µM
NC(=O)NS(=O)(=O)c1ccc(N)cc1	nt	nt	i	nt	nt	i
CCCn1c(NC(=O)c2cccc(C)c2C)nc2ccccc21	i	i	6.31µM	i	i	i
N[C@@H]1[C@@H]2[C@@H]3C[C@H]4N(CC[C@@]14C(=O)C(=O)O)CC3=CCO[C@@H]2CC(=O)O	i	nt	nt	nt	nt	i[10 µM]
CCCCn1c(SCC(=O)NC(C)CC)nc2ccc(N3CCOCC3)cc2c1=O (stereo not given)	11.2µM	?	?	i	i	i
CCN1/C(=C/c2ccc3cc(C)ccc3[n+]2CC)Sc2cc(C)c(C)cc21	i	?	nt	nt	?	i[10 µM]
CCc1nnc(NC(=O)CSc2ncnc3c2cnn3-c2ccc(OC)cc2)s1	10µM	i	i	i	i	i
CCOCCn1c(CN2CCN(c3cccc(Cl)c3)CC2)nc2c1c(=O)n(C)c(=O)n2C	i	i	i	i	i	i
COc1ccc(-c2cc(C(F)F)n3ncc(C(=O)N4CCc5ccccc54)c3n2)cc1	i	i	1.6µM	nt	?	i[10 µM]
Cn1c(=O)c2c(nc(C(=N)SCC(=O)O)n2C)n(C)c1=O	i	nt	nt	nt	nt	i[10 µM]
Cc1nn2c(N)c(C#N)cnc2c1-c1ccc(Cl)cc1	11.2µM	7.94µM	i	i	i	i
O=S(=O)(c1ccc2c(c1)C(=NO)c1cc(S(=O)(=O)N3CCCCC3)ccc1-2)N1CCCCC1	i	2µM	?	i	?	i[10 µM]
CC(=O)N[C@H]1[C@H](O[C@@H]2c3ccc(c(Cl)c3)Oc3cc4cc(c3O[C@@H]3O[C@H](CO)[C@@H](O)[C@H](O)C3C)Oc3ccc(cc3Cl)C[C@H]3NC(=O)[C@@H](N)c5ccc(O)c(c5)Oc5cc(O)cc(c5)[C@H](NC3=O)C(=O)N[C@H]4C(=O)N[C@H]3C(=O)N[C@@H]2C(=O)N[C@@H](C(=O)O)c2cc(O)cc(O[C@H]4O[C@H](CO)[C@@H](O)C(O)[C@@H]4O)c2-c2cc3ccc2O)O[C@H](CO)[C@@H](O)[C@@H]1O (stereo not given in full)	nt	nt	i	nt	nt	i
O=C(CNc1ccc(Br)cc1)NNC1=NCCC1	i	i	i	nt	?	nt
CCCCN=Cc1c(C)[nH]n(-c2ccccc2)c1=S	i	i	i	nt	nt	i
O=C1c2ccc(Oc3ccc4c(c3)C(=O)N(CCCO)C4=O)cc2C(=O)N1CCCO	i	i	5.62µM	i	i	i
COc1cccc(N(C(=O)CCl)C(C(=O)NCCc2ccccc2)c2cccs2)c1 (stereo not given)	i	i	22.4µM	nt	?	i[10 µM]
CN(C)CC[C@@](O)(c1ccccc1)c1ccccc1Cl	nt	nt	i	nt	nt	i
C/C(=N/Nc1nc(-c2ccccc2)cc(-c2ccccc2)n1)c1ccc(N)cc1	i	i	i	i	?	i[10 µM]
O=C(NNC(=S)NC1CCCCC1)c1cccs1	i	i	i	nt	?	i[10 µM]
Cc1c(-c2ccc(Br)cc2)nc2ccccn12	nt	i	i	i	i	i[10 µM]
O=c1cc(N2CCCCC2)c(-c2ccccc2)nn1Cc1c(Cl)cccc1Cl	i	10µM	?	i	?	i
C=CCn1c(-c2ccc(OC)cc2)nc2ccccc21	i	i	11.2µM	i	i	i[10 µM]
SMILES	IMPase Li inh	NPSR antag	HttQ103 aggreg	IMPase inh	LMNA splice mod	HTT cytoprotect
O=C(Nc1ccc(Oc2c(F)c(F)c(F)c(F)c2F)cc1)OC1CCN2Cc3ccccc3N=C12 (stereo not given)	nt	2µM	i[9.22 µM]	nt	?	i[10 µM]
Cc1ccccc1OCC(=O)Nc1ccccc1C(=O)OCc1cc(=O)n2nc(C3CC3)sc2n1	nt	nt	nt	nt	i	nt
COc1cccc(-c2nn3c(-c4ccco4)nnc3s2)c1	11.2µM	i	i	i	i	i
Cc1cccc(N(CC(=O)NCCSCc2cccc(Cl)c2)S(=O)(=O)c2ccccc2)c1C	nt	nt	nt	i	nt	nt
CC1(C)Cc2c(sc3nc(-c4ccccc4)n(N)c(=O)c23)CO1	i	i	i	i	i	i
O=C(NCc1ccc2c(c1)OCO2)C1CCCN(S(=O)(=O)c2cccnc2)C1 (stereo not given)	i	i	32µM	i	i	i[10 µM]
CCC(=O)/C=C1/Sc2ccccc2N1CC	i	i	7.1µM	i	i	i[10 µM]
O=C(c1cccc(F)c1)N1CCC2(CCCN(c3ccc(-c4ccccc4)cc3)C2)CC1	i	nt	nt	nt	nt	i
O=S(=O)(CCc1ccccc1)c1nnnn1-c1ccccc1	i	nt	nt	nt	nt	?
CC1(N)CCC(C(C)(C)N)CC1 (stereo not given)	i	nt	nt	nt	nt	i
O=Nc1ccc(NO)cc1	i	nt	nt	nt	nt	?
O=[N+]([O-])c1ccc(/C=N/Nc2nc(N3CCCCCC3)nc(N3CCCCCC3)n2)o1	i	6.31µM	7.08µM	i	i	i[10 µM]
O=C(Nc1cc(Cl)ccc1O)c1snnc1-c1ccccc1	i	?	16µM	i	i	i
COc1cc(/C=C\C(=O)N2CCCCC2=O)cc(OC)c1OC	nt	nt	nt	nt	nt	i
O=c1[nH]c(=O)n(Cc2ccco2)c2c1C(C(F)(F)F)(C(F)(F)F)N=C(c1ccc(F)cc1)N2	i	i	1.26µM	i	?	i[10 µM]
O=C(Nc1nc2ccc(S(=O)(=O)N3CCCCC3)cc2s1)c1ccncc1	i	i	3.55µM	i	i	i[10 µM]
CC1=NOC(=O)/C1=C/c1ccc(O)cc1	i	i	i[9.22 µM]	nt	i	i[10 µM]
CCc1ccccc1N(C)C(=O)CCc1nc(-c2ccc(C)cc2)no1	i	?	11.2µM	i	?	i
COC(=O)[C@@]1(Cc2ccc(F)cc2)[C@@H]2C(=CC(=O)[C@H]2CC(=O)C(=O)N(C)C)CN1C(=O)c1ccccc1	i	nt	nt	nt	nt	3.98µM
O=C(Nc1nc(-c2cccs2)c(-c2ccccc2)s1)c1ccco1	i	i	i[9.22 µM]	i	?	i
COc1cccc(/C=N/Nc2cc(-n3nc(C)cc3-c3ccccc3)ncn2)c1O	i	i	?	nt	?	i[10 µM]
CCCCN1C=CC(=C2N=c3cccc([N+](=O)[O-])c3=N2)C=C1	i	i	0.891µM	nt	i	i[10 µM]
O=C(Oc1ccc2[nH]cc(CCN3C(=O)c4ccccc4C3=O)c2c1)c1ccco1	i	i	i	i	i	i
COc1cccc(-c2nccc(NCc3cnc(C)cn3)n2)c1	i	nt	nt	nt	i	i
COc1cc(/C=C(/C(=O)c2cccs2)c2nc3ccccc3[nH]2)cc(OC)c1O	i	12.6µM	i[9.22 µM]	i	?	i
SMILES	IMPase Li inh	NPSR antag	HttQ103 aggreg	IMPase inh	LMNA splice mod	HTT cytoprotect
COc1ccc(N2C3=C(CC4=C2CC(C)(C)CC4=O)C(=O)CC(C)(C)C3)cc1	i	2µM	i[9.22 µM]	i	?	i
CC(=O)O[C@H]1C2=C(C(=O)[C@H]3O[C@@H]31)[C@@H]1[C@@H]3[C@@H](C)OC=C4[C@H](O)[C@H]5O[C@@H]5C(=O)[C@]43C2O[C@H]1C	nt	nt	nt	nt	nt	i[10 µM]
O=C(C1=C(O)C(=O)N(CCN2CCOCC2)C1c1cccnc1)c1cc2ccccc2o1 (stereo not given)	10µM	i	i	i	i	i
CCC(C)NC(=O)CSc1nc2ccc(N3CCOCC3)cc2c(=O)n1CCc1ccccc1 (stereo not given)	i	?	i	i	i	i
COc1ccccc1-n1c(SCc2cc(=O)oc3cc(O)ccc23)nc2ccccc2c1=O	i	i	i	nt	i	i[0.074 µM]
COCCn1c(N2CCN(c3ccccc3)CC2)nc2c1c(=O)n(C)c(=O)n2C	i	i	i[9.22 µM]	nt	i	2µM
O=C1NC(=S)S/C1=C/c1ccc(N2CCOCC2)o1	i	12.6µM	i	nt	?	nt
